# Measurements from the antibiotic and cytotoxicity screens of Wong et al. (2023).
# Hit rate of the full screen: of about 39,000 compounds, about 1,500 (3.8%) were called active. What follows is part of a selection rich in actives, with near analogues and random picks from the rest.
# Tested on: HSkMC (human skeletal muscle cells)
# Assay: cytotoxicity call (relative viability < 0.9)
# Conditions: 10 µM
row,SMILES,cytotoxicity call
1,COc1ccc(NC(=O)Nc2ccc3c(c2)C(=O)N([C@@H](C)CO)C[C@H](C)[C@H](CN(C)C(=O)Nc2cccc4ccccc24)O3)cc1,inactive
2,C[C@H](CO)N1C[C@H](C)[C@H](CN(C)Cc2ccc(-c3ccccc3)cc2)Oc2ccc(NS(=O)(=O)c3ccc(F)cc3)cc2CC1=O,active
3,COc1ccc(NC(=O)N(C)C[C@@H]2OCc3ccccc3-c3c(n(C)c4ccccc34)C(=O)N([C@H](C)CO)C[C@H]2C)cc1,inactive
4,C[C@H]1CN([C@@H](C)CO)C(=O)c2cc(NC(=O)Nc3ccc(F)cc3)ccc2O[C@@H]1CN(C)Cc1ccc(Oc2ccccc2)cc1,inactive
5,Cc1cccc(CN(C)C[C@@H]2Oc3ncc(-c4cccc(C(F)(F)F)c4)cc3C(=O)N([C@H](C)CO)C[C@@H]2C)c1,inactive
6,CCc1ccc(/C=C2\SC(=O)N(CCCCCCNC(=O)c3ccccc3Nc3ccc([N+](=O)[O-])c4nonc34)C2=O)cc1,active
7,O=C1N[C@@H](c2ccccc2)COCc2cn(nn2)CC[C@H](Cc2ccc(C(F)(F)F)cc2)C(=O)N[C@@H](c2ccccc2)COCc2cn(nn2)CC[C@@H]1Cc1ccc(C(F)(F)F)cc1,inactive
8,C=CCC[C@@H](Cc1ccc(F)cc1)C(=O)OC[C@H]1CCCN1C(=O)[C@@H](CC=C)CC(=O)N(CCO)Cc1ccccc1,inactive
9,C[C@@H]1CCCCO[C@H](CN(C)S(C)(=O)=O)[C@@H](C)CN([C@H](C)CO)C(=O)c2cc(NS(=O)(=O)c3cccs3)ccc2O1,inactive
10,C[C@H](CO)N1C[C@H](C)[C@H](CN(C)Cc2ccc(-c3ccccc3)cc2)Oc2c(NC(=O)Nc3ccccc3)cccc2C1=O,inactive
11,COCC#Cc1cnc2c(c1)C(=O)N([C@H](C)CO)C[C@H](C)[C@H](CN(C)C(=O)Nc1ccccc1OC)O2,inactive
12,C[C@H]1CN([C@@H](C)CO)C(=O)Cc2cc(NC(=O)Cc3ccccc3)ccc2O[C@H]1CN(C)C(=O)Nc1cccc2ccccc12,inactive
13,CO/N=C(\C(=O)N[C@@H]1C(=O)N2C(C(=O)O)=C(C)CS[C@H]12)c1csc(N)n1,inactive
14,C[C@@H]1CCCCO[C@@H](CN(C)Cc2ccc(Cl)c(Cl)c2)[C@@H](C)CN([C@@H](C)CO)C(=O)c2cc(NC(=O)c3ccccc3)ccc2O1,inactive
15,C[C@@H]1CN([C@H](C)CO)C(=O)c2cc(NC(=O)Nc3ccc(C(F)(F)F)cc3)ccc2O[C@H]1CN(C)Cc1ccc(Oc2ccccc2)cc1,inactive
16,COc1cccc(OC)c1C(=O)O[C@H]1[C@@H]2OC(=O)[C@H](Cc3cccc(Br)c3)C/C=C/C[C@@H](Cc3cccc(Br)c3)C(=O)O[C@H]2[C@@H](OC)O[C@@H]1CO,inactive
17,COc1ccc(NC(=O)Nc2ccc3c(c2)CC(=O)N([C@@H](C)CO)C[C@H](C)[C@H](CN(C)Cc2ccc(C(F)(F)F)cc2)O3)cc1,active
18,C[C@@H]1CN([C@@H](C)CO)C(=O)c2cccc(NC(=O)Nc3ccccc3)c2O[C@H]1CN(C)Cc1ccc(C(F)(F)F)cc1,inactive
19,COc1ccc([Si](C)(C)[C@H]2[C@H](CCn3cc([C@H](O)c4ccccc4)nn3)O[C@@]3(C(=O)N(C)c4c(Br)cc(C)cc43)[C@@H]2C)cc1,inactive
20,O=C1CCNc2cc3ccccc3cc21,active
21,C=CCC[C@@H](Cc1ccc(F)cc1)C(=O)OC[C@H](Cc1c[nH]c2ccccc12)NC(=O)[C@@H](CC=C)CC(=O)N(CCO)Cc1ccccc1,inactive
22,C[C@@H]1CN(C)C(=O)c2cccc(NC(=O)c3ccncc3)c2O[C@H]1CN(C)Cc1ccc(Oc2ccccc2)cc1,inactive
23,COc1ccc(NC(=O)Nc2ccc3c(c2)[C@@H]2C[C@@H](CC(=O)NCc4ccncc4)O[C@H](CO)[C@@H]2O3)cc1,inactive

row,SMILES,cytotoxicity call
1,CC(=O)OC1CC(C)(C)C(=C=C/C(C)=C/C=C/C(C)=C/C=C/C=C(C)/C=C/C=C(\C)C(=O)CC23OC2(C)CC(O)CC3(C)C)C(C)(O)C1 (configuration not stated),inactive
2,Cc1cc(C(=O)Nc2cccc3c2O[C@@H](CN(C)C(=O)Nc2ccc4c(c2)OCO4)[C@@H](C)CN([C@H](C)CO)C3=O)n(C)n1,inactive
3,Cc1noc(C)c1S(=O)(=O)N(C)C[C@@H]1Oc2ccc(NC(=O)CCC(F)(F)F)cc2CC(=O)N([C@@H](C)CO)C[C@H]1C,inactive
4,C[C@@H]1CN([C@H](C)CO)C(=O)Cc2cc(NC(=O)Nc3ccc(F)cc3)ccc2O[C@@H]1CN(C)CC1CCCCC1,active
5,COc1ccc(CNC(=S)NCCO)cc1,inactive
6,C[C@H](CO)N1C[C@H](C)[C@H](CN(C)C(=O)Nc2cccc3ccccc23)OCCCC[C@H](C)Oc2ccc(NC(=O)Nc3ccc(C(F)(F)F)cc3)cc2C1=O,inactive
7,C[C@H](CO)N1C[C@H](C)[C@H](CN(C)C(=O)Nc2ccc(F)cc2)Oc2ccc(NC(=O)C3CC3)cc2CC1=O,inactive
8,C=C(/C=C/CNS(=O)(=O)c1ccc(C)cc1)[C@H](O)[C@H]1CCCN1S(=O)(=O)c1ccccc1[N+](=O)[O-],inactive
9,S=C1C=C(N2CCCCC2)C[C@H](c2ccc(Cl)cc2)S1,inactive
10,C[C@H](CO)N1C[C@H](C)[C@@H](CN(C)S(=O)(=O)c2ccccc2F)Oc2ncc(C#Cc3ccccc3F)cc2C1=O,active
11,C[C@H]1CN([C@@H](C)CO)C(=O)Cc2cc(NC(=O)c3ccncc3)ccc2O[C@@H]1CN(C)S(=O)(=O)c1cn(C)cn1,inactive
12,O=C(NCCN1CCCC1)[C@H]1[C@H](CO)[C@H]2Cn3c(cccc3=O)[C@@H]1N2C(=O)c1ccccc1,inactive
13,C[C@@H]1CCCCO[C@H](CN(C)C(=O)Nc2cccc3ccccc23)[C@@H](C)CN([C@H](C)CO)C(=O)c2cc(NC(=O)NC3CCCCC3)ccc2O1,inactive
14,COc1ccc(NC(=O)Nc2ccc3c(c2)C(=O)N([C@H](C)CO)C[C@@H](C)[C@H](CN(C)Cc2ccc(Cl)c(Cl)c2)OCCCC[C@H](C)O3)cc1,active
15,C[C@H](CO)N1C[C@H](C)[C@@H](CN(C)Cc2ccc(C(F)(F)F)cc2)OCCCC[C@H](C)Oc2ccc(NC(=O)Cc3ccccc3)cc2C1=O,active
16,C[C@@H]1CN([C@@H](C)CO)C(=O)Cc2cc(NC(=O)Cc3ccccc3)ccc2O[C@H]1CN(C)Cc1ccc(Cl)c(Cl)c1,inactive
17,COc1ccc(NC(=O)Nc2cccc3c2O[C@@H](CN(C)Cc2ccc(C(F)(F)F)cc2)[C@H](C)CN([C@@H](C)CO)C3=O)cc1,inactive
18,CC/C(=C\C(=O)O)c1ccccc1,inactive
19,COc1ccc2c3c([nH]c2c1)[C@H](CO)N(C[C@]13CCN(CC1)Cc1ccccc1OC)C(=O)Nc1ccc(cc1)F,inactive
20,COc1ccccc1C#Cc1ccc2c(c1)O[C@@H](CN(C)Cc1cncnc1)[C@H](C)CN([C@@H](C)CO)S2(=O)=O,active
21,C[C@H]1CN([C@@H](C)CO)C(=O)Cc2cc(NC(=O)Nc3ccc4c(c3)OCO4)ccc2O[C@@H]1CN(C)Cc1ccc(Oc2ccccc2)cc1,inactive
22,C[C@H]1CCCCO[C@H](CN(C)C(=O)C2CCCCC2)[C@@H](C)CN([C@@H](C)CO)C(=O)c2cc(NC(=O)Nc3ccc(C(F)(F)F)cc3)ccc2O1,active
23,C[C@@H]1CN([C@@H](C)CO)C(=O)c2cc(NC(=O)Nc3ccc(F)cc3)ccc2O[C@@H]1CN(C)C(=O)Nc1ccc(C(F)(F)F)cc1,active

row,SMILES,cytotoxicity call
1,C[C@@H]1CN([C@@H](C)CO)C(=O)c2cc(NC(=O)c3ccncc3)ccc2O[C@H]1CN(C)Cc1ccc(-c2ccccc2)cc1,inactive
2,CN(C)[C@@H](CN)c1cccn1C,inactive
3,O=C(CCCCC(=O)N/N=C/[C@H](O)[C@@H](O)[C@H](O[C@@H]1O[C@H](CO)[C@H](O)[C@H](O)[C@H]1O)[C@H](O)CO)NO,inactive
4,C[C@H](CO)N1C[C@H](C)[C@H](CN(C)C(=O)c2ccccc2)OCCCC[C@H](C)Oc2ccc(NS(=O)(=O)c3ccccc3)cc2C1=O,inactive
5,C[C@H]1CN([C@@H](C)CO)C(=O)Cc2cc(NS(=O)(=O)c3ccccc3)ccc2O[C@@H]1CN(C)Cc1ccc(Cl)c(Cl)c1,inactive
6,COc1ccc(S(=O)(=O)Nc2ccc3c(c2)C(=O)N([C@H](C)CO)C[C@H](C)[C@@H](CN(C)Cc2ccc(Cl)c(Cl)c2)OCCCC[C@@H](C)O3)cc1,inactive
7,C[C@@H]1CN([C@H](C)CO)C(=O)c2cc(NC(=O)Nc3ccc(C(F)(F)F)cc3)ccc2O[C@@H](C)CCCCO[C@H]1CN(C)C(=O)c1ccccc1,active
8,C[C@H]1COC(=O)[C@H](NC(=O)OCC2c3ccccc3-c3ccccc32)CC=CC[C@@H](CC(=O)NCCO)C(=O)N1,inactive
9,COc1ccc(-n2cc(C(=O)NO)nn2)cc1,active
10,CC(C)=CCc1c2c(c3occ(-c4ccc(O)c(O)c4)c(=O)c3c1O)C=CC(C)(C)O2,active
11,COc1ccc(CN(C)C[C@@H]2Oc3ccc(NC(=O)Nc4ccc(C(F)(F)F)cc4)cc3CC(=O)N([C@H](C)CO)C[C@@H]2C)cc1,active
12,CCC(C)C1OC2(CCC1C)CC1CC(CC=C(C)C(OC3CC(OC)C(OC4CC(OC)C(O)C(C)O4)C(C)O3)C(C)C=CC=C3COC4C(O)C(C)=CC(C(=O)O1)C34O)O2 (configuration not stated),inactive
13,COc1ccc(S(=O)(=O)Nc2ccc3c(c2)C(=O)N([C@H](C)CO)C[C@@H](C)[C@H](CN(C)S(C)(=O)=O)O3)cc1,inactive
14,C[C@@H]1CN([C@H](C)CO)C(=O)c2cc(NC(=O)Nc3ccc(C(F)(F)F)cc3)ccc2O[C@@H]1CN(C)Cc1ccc(Cl)c(Cl)c1,active
15,C[C@@H]1CN([C@@H](C)CO)C(=O)c2cc(NC(=O)Nc3ccc(F)cc3)ccc2O[C@@H]1CN(C)CC1CCCCC1,inactive
16,C[C@@H]1CN([C@@H](C)CO)C(=O)CCCn2cc(nn2)CO[C@@H]1CN(C)Cc1ccc2c(c1)OCCN2C,inactive
17,C#CC1(O)CCC2C3CCC4=CC(=O)CCC4C3CCC21C (configuration not stated),inactive
18,Cc1ccc(S(=O)(=O)Nc2ccc3c(c2)CC(=O)N([C@H](C)CO)C[C@H](C)[C@@H](CN(C)Cc2ccncc2)O3)cc1,inactive
19,Cc1noc(C)c1S(=O)(=O)Nc1ccc2c(c1)C(=O)N([C@H](C)CO)C[C@@H](C)[C@@H](CN(C)S(C)(=O)=O)OCCCC[C@H](C)O2,inactive
20,O=C1N[C@H](Cc2c[nH]c3ccccc23)COC(=O)[C@@H](Cc2ccc(F)cc2)CCC=CC[C@H]1CC(=O)N(CCO)Cc1ccccc1,inactive
21,C[C@@H]1CN([C@H](C)CO)C(=O)c2cc(NC(=O)CCCCCC(=O)Nc3ccccc3N)ccc2O[C@@H]1CN(C)C(=O)Nc1ccccc1,inactive
